In ChEMBL document CHEMBL3988442, “University of Dundee, Small-Polar-MMV Screening Library” (2021):

Target: AMP-activated protein kinase, AMPK (Homo sapiens) (UniProt P54646+O43741+P54619+Q9UGJ0+Q9Y478+Q13131+Q9UGI9)
Experiment: AMP-dependent Kinase enzyme assay. An in vitro enzyme assay that detects ADP turnover that is directly proportional to AMPK activity. This uses naive AMPK that is activated during the assay with MK-8722
Format: functional
Parameters: scale not given: direction of the effect not stated beside the values
Settings: 30 µM

SMILES	Percent Effect
N#Cc1cccnc1NCCc1cc(F)cc2c1OCOC2	22.2%
Cc1noc(CN(C)c2nc(-c3ccco3)nc3c2CCN(C)CC3)n1	3.37%
CC(C)Cc1ncc2c(n1)CN(c1cc(NCCO)nc(N)n1)C2	-165%
CC(C)[C@@H]1CN(c2ccc(F)cn2)C[C@H]1NS(C)(=O)=O	-3.59%
CCC1(CC)CC(=O)N(CC(O)c2cccc(F)c2)C1=O (centres undefined)	12.2%
O=C(NCCn1ccnc1-c1cc2n(n1)CCNC2)c1ccc(F)cc1	1.27%
COCCN1CCN(Cc2coc(-c3ccccc3Cl)n2)CC1	-1.56%
CC(C)(C)c1cn2c(n1)C(CNCc1ccccn1)CCC2 (centres undefined)	-3.66%
CNC(=O)C1Cc2ccccc2CN1C(=O)CC(C)C (centres undefined)	-7.28%
CCC(C(=O)NCc1nc(C)cc(C(F)(F)F)n1)n1cccn1 (centres undefined)	4.67%
Cc1nccn1[C@@H]1CC[C@@H](N(C)S(=O)(=O)c2cccc(F)c2)[C@H]1O	28.1%
O=C1CN([C@@H]2CC[C@@H](NS(=O)(=O)c3ccc(F)cc3)[C@H]2O)CCN1	2.53%
COc1ccc(CN(C)Cc2c(C)noc2C)c(Cl)c1OC	6%
COc1ccc(N2CCN(Cc3nc(CSC)no3)C(C)C2=O)cc1 (centres undefined)	4.28%
Cc1ccc(S(C)(=O)=O)cc1NCC(=O)NCCC1=CCCCC1	0.0953%
CN(Cc1n[nH]c2c1CCC2)C(=O)c1cc(-c2cccn2C)n[nH]1	-16.6%
COc1nc2c(cc1C(=O)NC(C)Cc1cnccn1)CCC2 (centres undefined)	-1.98%
CCOc1ccc(Br)cc1S(=O)(=O)N(CC)Cc1ccc(N(C)C)cc1	-7.47%
CCCc1nc(C(=O)NC(COC)c2ccnn2C)cs1 (centres undefined)	-0.17%
Cc1noc(CS(=O)(=O)c2cc(F)ccc2F)n1	-0.296%

SMILES	Percent Effect
c1cc(CN2CCC[C@@H](Cn3nnc(-c4cnccn4)n3)C2)ccn1	6.31%
COc1c(CNCC(=O)N2CCN(C)CC2)c(C(C)C)nn1C	-12.4%
O=C(NCC[S+]([O-])c1ccccc1)c1ccc2[nH]c(=O)[nH]c2c1 (centres undefined)	6.24%
CO[C@@H]1CC[C@@H](NC(=O)CCc2ccc(Cl)cc2)[C@H]1O	8.1%
CCC[C@@H]1CN(Cc2ccc(C(F)(F)F)nc2)C[C@H]1C(=O)O	-4.32%
CC(C)c1nnc2n1CCN(Cc1ccc3c(c1)OCO3)CC2	9.68%
CN1CCC(N(Cc2ccncc2)C(=O)COCC2CCCCO2)CC1 (centres undefined)	1.82%
CN(CCc1ccccn1)C(=O)Cn1cc(-c2ccccc2)nn1	-0.117%
COCCCC1(CO)CCCN(C(=O)c2cnc(C3CC3)nc2)C1 (centres undefined)	2.98%
COc1ccccc1CN(C)C(=O)C[S+]([O-])Cc1cc(C)on1 (centres undefined)	-2.86%
COc1ccccc1NC(=O)c1cnc(C2CCN(C(C)=O)C2)nc1C (centres undefined)	5.26%
N#Cc1cccc(N2CCC(CO)(CCOc3ccccc3)CC2)n1	3.85%
NC(=O)CN1CCC(c2noc3cc(F)ccc23)CC1	12.7%
c1ccc(-c2cc(CN3CCCCCC3c3ccco3)on2)nc1 (centres undefined)	8.41%
O=C(NCc1nc[nH]n1)c1cc(COc2ccccc2F)[nH]n1	-3.43%
CC(=O)c1cnc(NCCN2CCCC(c3ccccc3)C2)nc1C (centres undefined)	-7.52%
CCC(C)C(=O)N(C)Cc1cc(F)ccc1N1CCC(OC)CC1 (centres undefined)	8.71%
CCc1nnc2n1CCN(C(=O)C(C)Oc1ccc(C#N)cc1)C2 (centres undefined)	10.6%
Cc1nc(C)c(C(=O)N2CCc3c(C)cccc32)o1	4.71%
